KDM4E inh: JMJD2E (human) inhibition; 230,000 tested, 1.6% active; Potency, µM (top dose mostly 57.1 µM), for the others: top-dose activity change, negative = inhibition, usual class: inhibitors; AID 2147; B2RXH2; JMJD2E catalytic domain, FDH-coupled NADH fluorescence (FDH is formaldehyde dehydrogenase);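 further: 0% = wells with enzyme and -100% = buffer wells without enzyme; nearly all actives have a fitted effect of over 50% in size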
BLM inh: blocks DNA unwinding by human BLM helicase | Potency, µM (highest dose often 56.1 µM), without a hit: at the highest dose activity change, negative = inhibition, most hits filed as inhibitors | recombinant BLM DNA unwinding, fluorescence dequenching | P54132 | 350,000 tested, 0.2% active;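 further: plate controls were vehicle for no effect and no enzyme for full effect; nearly all actives have a fitted effect of over 35% in size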
TDP1 block: TDP1 (human) enzyme inhibition. Q9NUW8. recombinant TDP1, AlphaScreen DNA substrate cleavage. Potency, µM (titrated, usually from 130 µM), without a hit: top-dose activity change, negative = inhibition, usual class: inhibitors. 350,000 tested, 0.28% active. AID 485290; further: nearly all actives have a fitted effect of over 40% in size
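Recombinant E. coli-expressed Tdp1 (1 nM) preincubated with compound 15 min at RT, then 5'-biotin/3'-phosphotyrosine-FITC DNA substrate (15 nM) added for 5 min. AlphaScreen beads (10 ug/ml) added, 10 min RT; tyrosine-FITC cleavage read as signal loss.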
L3MBTL1 inh: blocks human L3MBTL1; Q9Y468; AlphaScreen L3MBTL1–H3K9me1 peptide binding; Potency, µM (highest dose often 57.1 µM), for inactives: at the highest dose activity, negative = inhibition, actives largely listed as inhibitors; 230,000 tested, 0.66% active; AID 485360; further: nearly all actives have a fitted effect of over 60% in size
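AlphaScreen proximity signal between nickel-chelate acceptor and streptavidin donor beads (final 10 ug/mL) reports binding of 50 nM L3MBTL1 to 75 nM biotin-H3 K9me1 peptide; complex incubated with compounds 30 min at room temperature; cefsulodin titration as control.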
APEX1 inh: blocks human APE1 abasic DNA cleavage; P27695; recombinant APE1, TAMRA/BHQ-2 abasic DNA cleavage fluorescence; Potency, µM (doses to about 65.8 µM), for the others: top-dose activity change, negative = inhibition, actives largely listed as inhibitors; 350,000 tested, 0.35% active; AID 2517;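 further: plate controls were vehicle for no effect and reference inhibitor for full effect; nearly all actives have a fitted effect of over 55% in size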
Target sequence (P27695 whole entry, looked up): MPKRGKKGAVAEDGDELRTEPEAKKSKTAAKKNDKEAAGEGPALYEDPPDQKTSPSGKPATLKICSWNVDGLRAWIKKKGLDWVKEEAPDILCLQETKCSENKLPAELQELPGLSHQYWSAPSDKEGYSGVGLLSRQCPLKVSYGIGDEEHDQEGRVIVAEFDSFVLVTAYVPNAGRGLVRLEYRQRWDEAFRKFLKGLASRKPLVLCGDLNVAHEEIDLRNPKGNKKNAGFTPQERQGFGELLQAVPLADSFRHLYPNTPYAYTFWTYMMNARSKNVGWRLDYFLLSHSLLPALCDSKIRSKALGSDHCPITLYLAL
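APE1 at 0.75 nM final was preincubated with compound 15 min at room temperature, then 50 nM double-stranded THF abasic-site substrate (5'-TAMRA/3'-BHQ-2) was added. Fluorescence (ex 525/em 598 nm) was read kinetically; third-minus-first read gave activity.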
RECQ1 inh: inhibitors of human RECQ1 DNA helicase. P46063. RECQ1 DNA unwinding, red fluorescence kinetic read. Potency, µM (top dose mostly 57.3 µM), without a hit: at the highest dose activity, negative = inhibition, actives largely listed as inhibitors. 240,000 tested, 0.54% active. AID 2549;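 further: plate controls were vehicle for no effect and no enzyme for full effect; nearly all actives have a fitted effect of over 30% in size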
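RECQ1T1 50 nM; forked duplex (20 bp + 30-nt ss tails) 200 nM, ATP 2 mM final; pH 8.0, 2 mM MgCl2, 2.5 ug/ml poly(dI-dC); 15 min compound preincubation; discontinuous kinetic read over 2 h at RT.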
Active calls of the source: *; ! = a repeat was not active; [ ] = another dose, or the depositor's remark. This is one part of a sample in which hits are shown more often than they occur. Unless noted, the call rests on the fitted dose curve; in most records, active means well fitted curve in the direction sought with a large enough effect; inconclusive means small, poorly fitted or top-dose-only effect, or another doubt; inactive means no such curve, though single readings can be large; an effect the other way counts as inactive or inconclusive. Unless noted, on the % scale 0 is the no-effect control and ±100 the full control effect; potency means the concentration at half of the fitted maximal effect.

`CCOC(=O)C(C)Sc1ccc2nnc(-c3ccc(OCC)cc3)n2n1` (centres undefined) gave TDP1 block 1.6%.
CC(=O)Nc1ccc(S(=O)(=O)Nc2ccc(S(=O)(=O)N3CCCC3)cc2)cc1 was read as KDM4E inh -2.0%, BLM inh -2.9%, TDP1 block 3.7%, L3MBTL1 inh 26.9%[11.4 µM], APEX1 inh 0.7% and RECQ1 inh 6.5%.
For Nc1ncnc2c1nc(Sc1ccc(Cl)cc1)n2[C@H]1O[C@@H]2COP(=O)(O)O[C@H]2[C@@H]1O the results were KDM4E inh 4.9%, TDP1 block 8.5%[56.1 µM], APEX1 inh -6.7% and RECQ1 inh -0.5%.
Screening CC1(C)CC(=O)c2c(oc3cc(O)c(O)cc23)C1 returned KDM4E inh 12.6µM*, BLM inh -10.6%, TDP1 block inconclusive, APEX1 inh inconclusive and RECQ1 inh 20µM*!.
CC(C)CNc1ncnc2oc(-c3ccco3)c(-c3ccco3)c12 was read as TDP1 block 7.1%.
COc1cc(/C=N/NC(=O)c2cc(-c3ccco3)nc3ccccc23)cc(OC)c1O was read as KDM4E inh inconclusive, BLM inh -15.2%, TDP1 block 2.9%, L3MBTL1 inh -23.2%, APEX1 inh inconclusive and RECQ1 inh -0.7%.
Screening O=C(O)c1cccc(N2C(=O)c3cc([N+](=O)[O-])cc4cc([N+](=O)[O-])cc(c34)C2=O)c1 returned BLM inh -13.0%, L3MBTL1 inh 31.6µM* and APEX1 inh -44.9%.
Cc1ccc(OCCN2CCN(CC(O)Cn3c4ccccc4c4ccccc43)CC2)cc1 (centres undefined) was read as KDM4E inh 8.91µM*, BLM inh 0.4%, TDP1 block 9.5%, L3MBTL1 inh inconclusive, APEX1 inh -2.6% and RECQ1 inh -5.1%.
O=C(O)CSc1cc(NS(=O)(=O)c2ccc(Cl)cc2)c2ccccc2c1O was read as BLM inh 25.1µM* and APEX1 inh 59.6%.
For O=C(CSc1nccn1-c1ccc(Cl)cc1)Nc1cccc2ccccc12 the results were BLM inh -8.2% and TDP1 block 9.9%.
For O=C(N/N=C/c1ccc(O)cc1O)C(=O)N/N=C/c1ccc(O)cc1O the results were BLM inh -10.0%, L3MBTL1 inh 0.708µM* and APEX1 inh -22.2%.
Screening Cc1ccc(CNc2ccc(N3CCN(C(=O)OC(C)(C)C)CC3=O)cc2)cc1 returned APEX1 inh 21.0%.
`COc1cccc(/C=N/NC(=O)c2ccc(=O)[nH]n2)c1O` gave KDM4E inh 12.6µM*, BLM inh -5.6%, TDP1 block 8.2%, L3MBTL1 inh -21.2%, APEX1 inh -3.4% and RECQ1 inh inactive.
COC(=O)c1ccc2c(c1)C(C)(C)C(/C=C/c1ccc(O)cc1)=[N+]2C was read as KDM4E inh 43.2%, BLM inh -1.4%, TDP1 block 5.6%, L3MBTL1 inh -3.2%, APEX1 inh inconclusive and RECQ1 inh 12.6µM*.
For Cc1ccc(-c2nn(-c3ccccc3)cc2C(=O)O)o1 the results were KDM4E inh inconclusive, BLM inh 0.6%, TDP1 block inconclusive, L3MBTL1 inh 2.82µM*, APEX1 inh inconclusive and RECQ1 inh 31.6µM*.
